From PubChem BioAssay (Tox21)
The source made the active and inactive calls. Entries that show only a call come without a potency. The call rests on the fitted dose curve; in most records, active means well fitted curve in the direction sought with a large enough effect in the repeat runs; inconclusive means weak or mixed curves; inactive means flat fitted curve, though single readings scatter.

Assay: qHTS assay to test for compound auto fluorescence at 460 nm (blue) in HepG2 cells (AID 720687)
Settings: autofluorescence 405/460 nm, 1 h; series mostly up to 46 µM
From the text: U.S. Tox21 Program National Center for Advancing Translational Sciences [NCATS] NIH Chemical Genomics Center [NCGC] U.S. Environmental Protection Agency [EPA] National Institutes of Environmental Health Sciences [NIEHS] National Toxicology Program [NTP] U.S. Food and Drug Administration [FDA] Tox21 Assay Overview: Compound auto fluorescence often interferes with screening of the compound library against various biological targets and signaling pathways. Some of these compounds may have fluorophoric properties. Such properties may interfere with the assay outputs resulting in false positives and/or negatives. To decrease such complications and ensure the compound activities are relevant in terms of biological response, the Tox21 10K compound library was screened for auto fluorescence. From the fluorophores used as reporter signals in our screening assays, the auto fluorescence equivalencies of compounds against three fluorophores have been evaluated: Triamterene, Fluorescein and Rose Bengal sodium for blue, green and red fluorescence, respectively. The fluorescence intensities were measured using Excitation/Emission wavelengths at 405/460nm, 485/535nm and 540/590nm for blue, green and red labels, respectively. This assay includes the blue fluorescence data.
Tox21 Assay Protocol Summary: 2,000 HepG2 cells in 5 uL of culture medium (MEM containing 10% FBS) per well were dispensed into black wall/clear bottom 1536-well plates using a Multidrop Combi Dispenser (ThermoFisher Scientific, Waltham, MA). The assay plates were incubated overnight at 37 C to allow cell attachment to the well bottom, followed by the transfer of 23 nL compound or DMSO vehicle by a pintool work station (Kalypsys , San Diego, CA). After the assay plates were incubated for 1 hr at 37 C and 5% CO2, fluorescence intensities in the assay plates were measured by an Envision (PerkinElmer, Shelton, CT) plate reader using three labels for measuring blue, green and red fluorescence at […] 460, 535 and 590 nm respectively.

Compound | Potency
C[Se]CC[C@H](N)C(=O)O | inactive
O=C1CCC/C=C\CCCCCCCCCC1 | inactive
COc1c(Br)cc(Br)c(C)c1Br | inactive
CO/N=C(\C(=O)N[C@@H]1C(=O)N2C(C(=O)[O-])=C(C[n+]3cccc4c3CCC4)CS[C@H]12)c1csc(N)n1 | inactive
O=C(O)/C=C/C(=O)Nc1ccc(S(=O)(=O)Nc2nccs2)cc1 | inactive
Cc1cc(F)ccc1-c1cc(N2CC[C@@H](O)[C@H]2CO)ncc1N(C)C(=O)C(C)(C)c1cc(C(F)(F)F)cc(C(F)(F)F)c1 | inactive
CC(=O)OCC1=C(C(=O)O)N2C(=O)[C@@H](NC(=O)Cc3ccccc3)[C@H]2SC1 | inactive
NC(=O)[C@@H]1CCCN1C(=O)[C@H](Cc1cnc[nH]1)NC(=O)[C@@H]1CCC(=O)N1 | inactive
C[C@H](NCCc1ccc(O)cc1)[C@H](O)c1ccc(O)cc1 | inactive
NCCO/C=C/[C@H](N)C(=O)O | inactive
CNC(=O)C[C@@H](N)C(=O)N[C@@H](C(=O)N[C@@H]1C(=O)N2[C@@H]1SC(C)(C)[C@@H]2C(=O)O)c1ccc(O)cc1 | inactive
CC(C)c1ncc([N+](=O)[O-])n1C | inactive
Cc1cc(C(=O)NCCc2ccc(S(=O)(=O)NC(=O)NN3CCCCCC3)cc2)no1 | inactive
CC(=NCc1ccccc1)c1ccccc1O | inactive
CCN1CCCC1CNC(=O)c1cc(S(=O)(=O)CC)ccc1OC (stereo not given) | inactive
COC(=O)[C@H]1[C@H]2C[C@H]3c4[nH]c5ccccc5c4CCN3C[C@H]2CC[C@@H]1O | inactive
C=CCN1C(=O)C(CC(C)C)NC1=S (stereo not given) | inactive
CCOc1ccc(S(=O)(=O)O)c2cccnc12 | inactive
COc1cccc(-c2ccc(/C=C\CN3CCCCCC3)cc2Cl)c1 | inactive
Nc1ccc(N)c([N+](=O)[O-])c1 | inactive

Compound | Potency
NC(=O)c1cc[n+](CC2=C(C(=O)O)N3C(=O)[C@@H](NC(=O)C(c4ccccc4)S(=O)(=O)[O-])[C@H]3SC2)cc1 (stereo not given in full) | inactive
CN(C)CCOc1ccc(/C(=C(/CCCl)c2ccccc2)c2ccccc2)cc1 | inactive
CC[C@H]1OC(=O)C[C@@H](O)[C@H](C)[C@@H](O[C@@H]2O[C@H](C)[C@@H](O[C@H]3C[C@@](C)(O)[C@@H](O)[C@H](C)O3)[C@H](N(C)C)[C@H]2O)[C@@H](CC=O)C[C@@H](C)C(=O)/C=C/C(C)=C/[C@@H]1CO[C@@H]1O[C@H](C)[C@@H](O)[C@@H](OC)[C@H]1OC | inactive
O=C1c2ccccc2C(=O)C1c1ccc(F)cc1 | inactive
CO/N=C(\C(=O)N[C@@H]1C(=O)N2C(C(=O)O)=C(CSc3nc(C)c(CC(=O)O)s3)CS[C@H]12)c1csc(N)n1 | inactive
N#Cc1nc(Cl)c(Cl)c(Cl)c1Cl | inactive
CCCCCCCCCCCCCCCCC(C(=O)O)C(O)(CC(=O)O)C(=O)O (stereo not given) | inactive
COc1cc2c(cc1OC)[C@@H](Cc1cc(OC)c(OC)c(OC)c1)[N+](C)(CCCOC(=O)CC/C=C/CCC(=O)OCCC[N+]1(C)CCc3cc(OC)c(OC)cc3[C@H]1Cc1cc(OC)c(OC)c(OC)c1)CC2 (stereo not given in full) | inactive
CC(=O)Nc1ccc(OC(C)=O)cc1 | inactive
CCCCCCOC(=O)c1cccnc1 | inactive
CC(C)=CCC/C(C)=C/CC/C(C)=C/CC/C(C)=C/CC1=C(C)C(=O)c2ccccc2C1=O | inactive
O=C(O)c1cc(=O)c2c3nc4ccccc4oc-3cc(=O)c2[nH]1 | inactive
Cc1cnc(C(=O)O)c[n+]1[O-] | inactive
CNCC(=O)N[C@@H](CCCN=C(N)N)C(=O)N[C@H](C(=O)N[C@@H](Cc1ccc(O)cc1)C(=O)N[C@H](C(=O)N[C@@H](Cc1cnc[nH]1)C(=O)N1CCC[C@H]1C(=O)N[C@@H](C)C(=O)O)C(C)C)C(C)C | inactive
Cc1ccc(Cl)c(N)c1Cl | inactive
C=C(Nc1ccc(OCC)cc1)Nc1ccc(OCC)cc1 | inactive
CCCCCN=C(N)N/N=C/c1c[nH]c2ccc(OC)cc12 | inactive
CCOC(=O)COc1ccc2c(=O)cc(-c3ccccc3)oc2c1 | inactive
CSCCC(N)C(=O)O (stereo not given) | inactive
C=N[C@@H](C(=O)N[C@@H]1C(=O)N2[C@@H]1SC(C)(C)[C@@H]2C(=O)O)c1ccccc1 | inactive
